Measurements published in PubChem BioAssay AID2014 (Sanford-Burnham Center for Chemical Genomics, 2009).
The whole screen tested about 290,000 compounds, of which about 3,000 (1%) were called active. No rule for the calls is given here. The entries come from a sample that favours actives as a whole.

Biological target: Polyadenylate-binding protein 1 (Homo sapiens) (UniProt P11940)
Experiment: PABP poly(A) RNA binding inhibitors, primary screen, biochemical, fluorescence polarization, uHTS (AID 2014);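 also: calls also rest on retests at 20 µM and on dose response follow-up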
Settings: stronger effect = higher value

Sequence of Polyadenylate-binding protein 1 (Homo sapiens) (P11940 whole entry, looked up): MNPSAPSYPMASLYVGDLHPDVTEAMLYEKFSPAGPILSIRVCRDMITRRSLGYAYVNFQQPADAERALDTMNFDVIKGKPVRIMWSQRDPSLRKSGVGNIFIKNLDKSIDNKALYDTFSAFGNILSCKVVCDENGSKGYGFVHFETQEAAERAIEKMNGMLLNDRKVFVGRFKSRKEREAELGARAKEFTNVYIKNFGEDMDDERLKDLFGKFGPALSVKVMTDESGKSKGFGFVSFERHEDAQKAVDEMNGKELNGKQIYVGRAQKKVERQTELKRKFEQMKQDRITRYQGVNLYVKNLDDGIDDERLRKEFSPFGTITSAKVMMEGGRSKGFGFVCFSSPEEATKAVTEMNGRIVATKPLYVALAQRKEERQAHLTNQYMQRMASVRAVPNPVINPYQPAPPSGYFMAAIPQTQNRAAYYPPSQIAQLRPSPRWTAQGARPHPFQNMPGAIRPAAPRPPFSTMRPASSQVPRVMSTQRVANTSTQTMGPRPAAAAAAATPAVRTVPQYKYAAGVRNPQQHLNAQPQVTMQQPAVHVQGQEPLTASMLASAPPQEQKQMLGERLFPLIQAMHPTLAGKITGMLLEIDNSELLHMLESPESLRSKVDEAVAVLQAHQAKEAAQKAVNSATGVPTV

Row | Structure (SMILES) | inhibition (at 35 µM) | inhibition (confirmation repeats, at 20 µM)
1 | CCCS(=O)(=O)N1CCN=C1SCc1cccc(F)c1 | -1.7% (inactive) | 
2 | CCCCCCn1cc(C(=O)O)c(=O)c2cc(F)c(N3CCCCC3)cc21 | -0.7% (inactive) | 
3 | Cc1cc2c(cc1C)[n+](C)cn2CC(O)COCC1CC=CCC1 (configuration not stated) | 77.8% (active) | 
4 | Cc1ccnc(N2C(=O)c3ccc([N+](=O)[O-])cc3C2=O)c1 | 47.5% (inactive) | 
5 | Brc1ccc(CSc2ccc(-c3ccco3)nn2)cc1 | -6.1% (inactive) | 5.9%
6 | CC1(C)Oc2ccc3ccc(=O)oc3c2/C(=C/NCCO)C1=O | 51.8% (active) | 
7 | O=C(c1c(F)cccc1F)N1CCN(c2ncc(Br)cn2)CC1 | 0.7% (inactive) | 
8 | COc1ccc2[nH]c(=O)c(-c3noc(-c4ccc(F)cc4)n3)cc2c1 | 1.1% (inactive) | 
9 | CCCN(c1ccc(C)cc1)c1nc(=O)c2cccnc2s1 | 71.4% (active) | 
10 | O=C(NCCc1nnc2ccc(SCC(=O)N3CCOCC3)nn12)c1ccccc1 | 6.6% (inactive) | 
11 | CCc1c(-c2ccccc2)nc(N)c(C#N)c1-c1cccs1 | -4.1% (inactive) | 
12 | COc1cccc(C(=O)N/N=C(\C)c2cccc(NC(=O)c3ccc(F)cc3)c2)c1OC | -0.8% (inactive) | 
13 | Cc1nc2ccccc2c(=O)n1Cc1ccc([N+](=O)[O-])cc1 | -8.9% (inactive) | 
14 | NC(=O)c1c(NC(=O)CSc2nnc(-c3ccco3)n2N)sc2c1CCCC2 | 43.3% (active) | 90.6%
15 | CN(C)S(=O)(=O)c1cccc(-c2nn(-c3ccccc3)cc2/C=C2\SC(=S)N(CC(=O)O)C2=O)c1 | 38.3% (inactive) | 
16 | Cc1nc(-c2ccc(F)cc2)c(CC(=O)N2CCN(S(=O)(=O)c3ccc(F)cc3)CC2)s1 | 6.2% (inactive) | 
17 | CCC(CC)c1nnc(NC(=O)/C=C/c2ccco2)s1 | 10% (inactive) | 1.7%
18 | CCCn1c(C)cc(/C=C(\C#N)C(=O)OCC(=O)Nc2cc(OC)c(OC)c(OC)c2)c1C | -0.7% (inactive) | 
19 | Cc1ccc(N2C(=O)C3C4C=CC(CC4)C3C2=O)cc1Cl (configuration not stated) | 0.6% (inactive) | 
20 | C[C@@H](NC(=O)[C@@H]1Cc2ccccc2CN1)C(=O)NC1CCCC1 | 21% (inactive) | 
21 | CCN(c1ccccc1)S(=O)(=O)c1cc2c(cc1C)n(C)c(=O)c(=O)n2C | -2% (inactive) | 
22 | CC(C)(C)C1C/C(=C/c2ccco2)C(=O)/C(=C/c2ccco2)C1 (configuration not stated) | -1.8% (active) | 53.3%
23 | Cc1cc(C)c2c3c(sc2n1)C(c1ccccc1)C(C#N)=C(N)O3 (configuration not stated) | 120% (active) | 63.8%
24 | O=C(Cc1cccs1)Nc1ccc([N+](=O)[O-])cc1 | 2.1% (inactive) | 
25 | NNC(=O)c1cnn(-c2ccccc2)c1C(F)(F)F | 10.3% (inactive) | 
26 | O=C(CNC(=O)c1ccccc1F)c1ccc(Br)cc1 | 0.1% (inactive) | 
27 | Cc1cc(/C=C2\SC(=Nc3ccc(N4CCOCC4)cc3)N(C)C2=O)c(C)n1-c1cccnc1 | 0.7% (inactive) | 
